Data reported in PubChem BioAssay (NCI).
“And” between values parts separate entries of the source, which are not always exact repeats. Equal values may be shown once. Compounds without any hit were thinned out: in the full panel of roughly 79,000, 15% have a hit. A number with no mark means an inactive call. Rule as the data show it: active = growth inhibition above about 70%; inactive = the rest.

Experiment: NCI Yeast Anticancer Drug Screen. Data for the mec2-1 strain (AID 157)
Details: S. cerevisiae mec2-1 strain, stronger effect = higher value; at 50.0 µM unless noted
How it was run: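 Mutant yeast (mec2-1) grown with compound; growth inhibition relative to vehicle control reported.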

SMILES	growth inhibition
CC1=C(CCC(=O)O)C(=O)C(CCC(=O)O)C(C)(C)C1 (centres undefined)	7.45%
CC1=C2CC3=C(C)C(=O)O[C@H]3C[C@@H](C)[C@@H]2CC1	9.9%
O=S(=O)(O)C(I)S(=O)(=O)O	-2.65%
CC(C)(C1CCC([Si](C2CCCCC2)(C2CCCCC2)C2CCCCC2)CC1)[Si](C1CCCCC1)(C1CCCCC1)C1CCCCC1 (centres undefined)	-0.15%
CCOP(=O)(OCC)/C(=C\n1c(=S)[nH]c2cc(C)ccc21)C(=O)OC	-27.7%
O=C(/C=C/c1ccc(OCC(=O)N2CCN(c3ccccc3)CC2)cc1)c1ccccc1	16%
CC1(C)N=C(N)N=C(N)N1c1ccc(N)cc1	-3.8%
Cc1cc2nc3c(C(OC4OC(CO)C(O)C(O)C4O)C(O)CO)nn(-c4ccc(F)cc4)c3nc2cc1C (centres undefined)	-6.85%
CCCCCCCCCCCCCCCc1ccc(N)c(OC2OC(CO)C(O)C(O)C2O)c1 (centres undefined)	6.7% and -18.2%
Cn1c2ccccc2c2nnc(NCCCO)nc21	21.7%
C=CCSCc1ccccc1	2.95%
Cc1ccccc1C(=O)C[n+]1ccccc1C	15.5%
CN1C(=O)CCC1c1nc2ccccc2[nH]1 (centres undefined)	9.95%
C(/C=N/NC1=NCCN1)=N\NC1=NCCN1	18.1%

Experiment: NCI Yeast Anticancer Drug Screen. Data for the sgs1 mgt1 strain (AID 161);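 also: 0% = growth of cultures given vehicle only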
Details: S. cerevisiae sgs1 mgt1 strain, stronger effect = higher value; at 50.0 µM unless noted
How it was run: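 Percent growth inhibition was derived by comparing compound-exposed mutant yeast with vehicle-exposed cultures. The strain carries alterations in DNA damage repair.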

SMILES	growth inhibition
COc1cc2c(cc1OCc1ccccc1)C(Cc1cc(Br)sc1Br)=NCC2	54%
C=C(NC(=O)C(c1ccccc1)c1ccccc1)C(=O)O	-1.15%
NC(=S)/N=C/C=C\c1ccccc1	5.25%
COC(OC)C(C)=O	-18.9%
Cc1[nH]n(-c2ccc(Cl)cc2)c(=O)c1N=Nc1cccc(C(F)(F)F)c1	2.1%
NC(Cc1ccc2nc3c4ccccc4c(=O)cc-3oc2c1)C(=O)O (centres undefined)	-14.6%
Cc1cccc[n+]1C	0.05%
Cc1ccc(-c2ccc(C)cc2C(=O)O)c(C(=O)O)c1	4%
CC(=O)N1C(=O)CC23c4cccc([N+](=O)[O-])c4C(=O)N2CCCN13 (centres undefined)	0.9%
CCCCCCOc1ccccc1CO	-1.5%
Cc1ccccc1C(=O)c1ccccc1C	-7.2%
O=c1[nH]c(Br)nc2c(N3CCCCC3)c[nH]c12	-7.2%
COc1ccc(-c2cc(-c3ccco3)c(C#N)c(=O)[nH]2)cc1	14.2%
[O-]c1nn(-c2ccccc2)n[n+]1-c1ccccc1	-0.55%
O=C(CCl)Nc1cc2ccccc2oc1=O	20.6%
CCOC(=O)c1ccc(NC(=O)Nc2cc(Cl)ccc2C)cc1	16.1%
CCN(CC)Cc1cc(O)ccc1NCCCNc1ccnc2cc(Cl)ccc12	40.1%
C/C(=N\NS(=O)(=O)c1ccc(C)cc1)c1cccs1	6.4%
Nc1ccccc1[N+](=O)[O-]	-14.7%
O=[N+]([O-])c1cccc(/C=C/c2ccnc3ccccc23)c1	2.95%

SMILES	growth inhibition
CN1CCN(C2c3ccccc3OC(C)(C)C2O)CC1 (centres undefined)	-14.8%
ClC(Cl)CN(Cc1ccccc1)c1ncc[nH]1	28%
CCN(CC)CCNc1ccc2ncn3c4cc(=O)ccc4c(O)c1c23	-46.4%
Cc1cc[n+]2cc(-c3ccc(/C=N/N=C(N)N)cc3)n(C)c2c1	18.7%
C[C@H]1CC[C@@H]2O[C@@]23C(=O)OC2OC(C)(C)[C@@H]([C@H]2O)[C@]13C	-26%
CC(C)CNC(=O)c1ccccc1Cl	-5.4%
CC1=C(CCC(=O)O)C(=O)C(CCC(=O)O)C(C)(C)C1 (centres undefined)	13.2%
CC1=C2CC3=C(C)C(=O)O[C@H]3C[C@@H](C)[C@@H]2CC1	26%
O=S(=O)(O)C(I)S(=O)(=O)O	-19.4%
CC(C)(C1CCC([Si](C2CCCCC2)(C2CCCCC2)C2CCCCC2)CC1)[Si](C1CCCCC1)(C1CCCCC1)C1CCCCC1 (centres undefined)	-14.4%
CCOP(=O)(OCC)/C(=C\n1c(=S)[nH]c2cc(C)ccc21)C(=O)OC	13.3%
O=C(/C=C/c1ccc(OCC(=O)N2CCN(c3ccccc3)CC2)cc1)c1ccccc1	35.6%
CC1(C)N=C(N)N=C(N)N1c1ccc(N)cc1	2.75%
Cc1cc2nc3c(C(OC4OC(CO)C(O)C(O)C4O)C(O)CO)nn(-c4ccc(F)cc4)c3nc2cc1C (centres undefined)	-47.7%
CCCCCCCCCCCCCCCc1ccc(N)c(OC2OC(CO)C(O)C(O)C2O)c1 (centres undefined)	8.8% and 8.55%
Cn1c2ccccc2c2nnc(NCCCO)nc21	18.8%
C=CCSCc1ccccc1	-13.6%
Cc1ccccc1C(=O)C[n+]1ccccc1C	-5.7%
CN1C(=O)CCC1c1nc2ccccc2[nH]1 (centres undefined)	-3.05%
C(/C=N/NC1=NCCN1)=N\NC1=NCCN1	28.4%
